# PubChem BioAssay
# A number with no mark means an inactive call. Activity calls are given as the source filed them. Unless noted, no stated cut-off is given here; in the data, active means inhibition above about 30%; inactive means the rest.
# Columns and labels:
# [1] = biological target: Nuclear receptor coactivator 3 (Homo sapiens) (UniProt Q9Y6Q9); experiment: NCOA3 GAL4-fusion reporter inhibition – cell-based, luminescence, quadruplicate, confirmation (AID 588792;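 active means mean inhibition over 43.08%, the solvent-only control mean plus 3 SD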;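 further: 0% = DMSO treated cells and 100% = gossypol at 36 µM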); conditions: HEK293 GAL4-SRC3 luciferase reporter, at 3.6 µM, stronger effect = higher value
# Chain of Nuclear receptor coactivator 3 (Homo sapiens) (Q9Y6Q9 whole entry, looked up, the tested form may be a part): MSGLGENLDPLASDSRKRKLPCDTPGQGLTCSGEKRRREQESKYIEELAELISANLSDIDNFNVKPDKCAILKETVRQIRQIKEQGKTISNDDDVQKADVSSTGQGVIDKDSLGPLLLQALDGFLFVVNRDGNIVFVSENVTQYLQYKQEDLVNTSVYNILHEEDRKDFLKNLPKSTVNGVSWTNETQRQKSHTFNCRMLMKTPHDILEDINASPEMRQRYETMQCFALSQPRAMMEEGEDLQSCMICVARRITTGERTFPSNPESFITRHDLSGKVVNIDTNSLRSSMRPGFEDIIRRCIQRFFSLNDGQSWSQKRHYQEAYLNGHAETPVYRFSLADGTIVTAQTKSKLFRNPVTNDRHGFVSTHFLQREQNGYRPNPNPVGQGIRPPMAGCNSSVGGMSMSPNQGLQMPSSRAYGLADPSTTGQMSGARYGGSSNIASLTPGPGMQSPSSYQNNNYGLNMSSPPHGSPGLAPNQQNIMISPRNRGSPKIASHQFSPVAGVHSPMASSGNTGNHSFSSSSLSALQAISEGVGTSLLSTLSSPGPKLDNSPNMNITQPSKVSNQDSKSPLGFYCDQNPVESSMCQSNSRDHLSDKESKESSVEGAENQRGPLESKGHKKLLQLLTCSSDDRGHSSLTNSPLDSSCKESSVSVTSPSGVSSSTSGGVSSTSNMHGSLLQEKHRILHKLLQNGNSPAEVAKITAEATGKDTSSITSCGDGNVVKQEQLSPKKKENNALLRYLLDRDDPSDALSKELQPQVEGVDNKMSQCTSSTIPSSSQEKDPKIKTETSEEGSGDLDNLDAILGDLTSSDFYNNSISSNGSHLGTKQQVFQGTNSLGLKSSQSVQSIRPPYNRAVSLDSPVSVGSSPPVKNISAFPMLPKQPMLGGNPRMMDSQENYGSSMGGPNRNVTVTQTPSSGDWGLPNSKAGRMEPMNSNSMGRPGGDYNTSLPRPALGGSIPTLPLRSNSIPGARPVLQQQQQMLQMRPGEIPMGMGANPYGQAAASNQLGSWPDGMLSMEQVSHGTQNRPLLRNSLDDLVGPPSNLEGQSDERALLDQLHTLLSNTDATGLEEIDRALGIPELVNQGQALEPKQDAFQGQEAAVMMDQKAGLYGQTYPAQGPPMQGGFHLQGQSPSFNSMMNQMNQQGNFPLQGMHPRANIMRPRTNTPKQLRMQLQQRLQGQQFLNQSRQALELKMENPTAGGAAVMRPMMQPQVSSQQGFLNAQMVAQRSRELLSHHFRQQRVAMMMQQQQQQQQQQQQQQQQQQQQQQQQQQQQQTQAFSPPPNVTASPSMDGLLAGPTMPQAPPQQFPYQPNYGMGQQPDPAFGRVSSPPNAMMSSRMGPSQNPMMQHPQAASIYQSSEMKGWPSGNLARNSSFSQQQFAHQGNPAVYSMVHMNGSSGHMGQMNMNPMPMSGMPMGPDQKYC
# [2] = tested on: transactivating tegument protein VP16 (Human herpesvirus 1), Gal4-VP16 luciferase reporter; experiment: repression of VP16-driven luciferase reporter – cell-based, luminescence, high throughput, counter-screen for SRC3 inhibitor project (AID 588794); conditions: mammalian cells, at 3.6 µM, stronger effect = higher value
# [3] = biological target: Nuclear receptor coactivator 1 (Homo sapiens) (UniProt Q15788); experiment: NCOA1 GAL4-fusion reporter inhibition – cell-based, luminescence, quadruplicate, confirmation (AID 588820;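 active means mean inhibition above 46.68%, the untreated control wells mean plus 3 SD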;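 further: 0% = DMSO wells and 100% = gossypol 36 µM treated wells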); conditions: HEK293 GAL4-SRC1 luciferase reporter, at 3.6 µM, stronger effect = higher value
# Chain of Nuclear receptor coactivator 1 (Homo sapiens) (Q15788 whole entry, looked up, the tested form may be a part): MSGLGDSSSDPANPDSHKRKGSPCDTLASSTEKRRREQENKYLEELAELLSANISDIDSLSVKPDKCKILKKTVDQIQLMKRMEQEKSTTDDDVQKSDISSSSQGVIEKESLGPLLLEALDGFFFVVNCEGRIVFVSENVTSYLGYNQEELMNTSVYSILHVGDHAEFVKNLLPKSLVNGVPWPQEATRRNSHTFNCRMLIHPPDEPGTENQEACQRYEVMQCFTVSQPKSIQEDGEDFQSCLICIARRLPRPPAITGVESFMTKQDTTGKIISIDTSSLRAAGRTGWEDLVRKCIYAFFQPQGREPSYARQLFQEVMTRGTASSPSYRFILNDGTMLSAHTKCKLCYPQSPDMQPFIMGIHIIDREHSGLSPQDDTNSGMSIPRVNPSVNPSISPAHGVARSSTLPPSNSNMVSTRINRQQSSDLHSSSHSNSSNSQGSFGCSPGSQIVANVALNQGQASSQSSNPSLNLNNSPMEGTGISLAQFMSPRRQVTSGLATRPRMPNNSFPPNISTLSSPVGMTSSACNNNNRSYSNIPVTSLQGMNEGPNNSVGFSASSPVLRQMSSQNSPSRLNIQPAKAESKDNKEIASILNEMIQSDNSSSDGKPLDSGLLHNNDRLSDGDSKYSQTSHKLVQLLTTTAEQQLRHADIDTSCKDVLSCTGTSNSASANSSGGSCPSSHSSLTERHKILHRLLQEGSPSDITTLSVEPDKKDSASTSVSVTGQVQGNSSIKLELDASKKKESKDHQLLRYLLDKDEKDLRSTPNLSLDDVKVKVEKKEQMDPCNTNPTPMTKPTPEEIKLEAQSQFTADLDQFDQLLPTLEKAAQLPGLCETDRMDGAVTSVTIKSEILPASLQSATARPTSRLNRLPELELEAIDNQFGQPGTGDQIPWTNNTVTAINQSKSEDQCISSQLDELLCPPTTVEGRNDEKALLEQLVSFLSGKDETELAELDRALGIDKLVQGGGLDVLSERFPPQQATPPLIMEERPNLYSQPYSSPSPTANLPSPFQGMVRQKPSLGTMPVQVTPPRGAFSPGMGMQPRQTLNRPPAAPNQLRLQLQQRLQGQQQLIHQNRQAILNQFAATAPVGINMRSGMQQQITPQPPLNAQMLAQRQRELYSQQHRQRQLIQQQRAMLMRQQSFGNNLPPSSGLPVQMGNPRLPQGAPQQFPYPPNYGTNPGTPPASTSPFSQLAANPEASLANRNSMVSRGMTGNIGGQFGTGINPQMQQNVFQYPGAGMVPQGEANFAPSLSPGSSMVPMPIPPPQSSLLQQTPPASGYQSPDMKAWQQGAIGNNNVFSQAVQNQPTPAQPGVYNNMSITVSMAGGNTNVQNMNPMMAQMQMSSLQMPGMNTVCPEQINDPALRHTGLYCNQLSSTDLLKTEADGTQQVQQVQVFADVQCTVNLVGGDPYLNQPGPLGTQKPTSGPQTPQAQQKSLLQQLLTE
# [4] = repression of VP16-driven luciferase reporter – cell-based, luminescence, high throughput, counter-screen for SRC1 inhibitor project (AID 588824; in the data active means inhibition above about 25%); conditions: cell-based VP16 transactivation luciferase luminescence; at 3.6 µM; stronger effect = higher value
# [5] = StAR promoter reporter inhibitors, counter-screen for LRH-1 inverse agonist project, cell-based, luminescence, high throughput (AID 651611; in the data active means inhibition above about 28%); conditions: StAR promoter luciferase reporter counterscreen, at 3.6 µM, stronger effect = higher value
# [6] = biological target: Nuclear receptor subfamily 5 group A member 2 (Homo sapiens) (UniProt O00482); experiment: NR5A2 activity suppression in reporter cells – cell-based, luminescence, confirmation (AID 651613; in the data active means inhibition above about 42%;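 further: HEK293T cells co-transfected with LRH-1 and StAR promoter luciferase reporter; 0% = vehicle wells and 100% = parental cells lacking receptor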); conditions: cell-based LRH-1 luciferase reporter, inverse agonism; at 3.6 µM; stronger effect = higher value
# Chain of Nuclear receptor subfamily 5 group A member 2 (Homo sapiens) (O00482 whole entry, looked up): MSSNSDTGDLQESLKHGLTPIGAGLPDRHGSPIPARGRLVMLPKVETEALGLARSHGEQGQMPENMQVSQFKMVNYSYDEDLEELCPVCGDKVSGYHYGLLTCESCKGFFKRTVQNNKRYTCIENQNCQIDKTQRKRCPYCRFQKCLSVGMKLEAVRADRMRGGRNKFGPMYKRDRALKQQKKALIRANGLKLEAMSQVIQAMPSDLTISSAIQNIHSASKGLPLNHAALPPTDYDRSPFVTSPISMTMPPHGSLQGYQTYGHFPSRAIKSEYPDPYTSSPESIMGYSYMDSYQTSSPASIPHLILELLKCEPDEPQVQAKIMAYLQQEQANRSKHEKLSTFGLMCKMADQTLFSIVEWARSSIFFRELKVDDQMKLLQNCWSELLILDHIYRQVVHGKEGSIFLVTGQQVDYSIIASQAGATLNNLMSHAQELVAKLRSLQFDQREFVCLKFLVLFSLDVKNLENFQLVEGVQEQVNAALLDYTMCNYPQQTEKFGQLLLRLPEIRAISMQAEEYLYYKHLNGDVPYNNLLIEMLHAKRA
# [7] = biological target: Steroidogenic factor 1 (Homo sapiens) (UniProt Q13285); experiment: inverse agonism at SF1 nuclear receptor – cell-based, luminescence, high throughput, counter-screen for LRH-1 inverse agonist project (AID 651614; in the data active means inhibition above about 44%;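 further: cells cotransfected with StAR promoter reporter and SF1 expression vector; 0% = vehicle on cells with receptor and 100% = vehicle on cells lacking receptor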); conditions: cell-based SF1 luciferase reporter, at 3.6 µM, stronger effect = higher value
# Chain of Steroidogenic factor 1 (Homo sapiens) (Q13285 whole entry, looked up, the tested form may be a part): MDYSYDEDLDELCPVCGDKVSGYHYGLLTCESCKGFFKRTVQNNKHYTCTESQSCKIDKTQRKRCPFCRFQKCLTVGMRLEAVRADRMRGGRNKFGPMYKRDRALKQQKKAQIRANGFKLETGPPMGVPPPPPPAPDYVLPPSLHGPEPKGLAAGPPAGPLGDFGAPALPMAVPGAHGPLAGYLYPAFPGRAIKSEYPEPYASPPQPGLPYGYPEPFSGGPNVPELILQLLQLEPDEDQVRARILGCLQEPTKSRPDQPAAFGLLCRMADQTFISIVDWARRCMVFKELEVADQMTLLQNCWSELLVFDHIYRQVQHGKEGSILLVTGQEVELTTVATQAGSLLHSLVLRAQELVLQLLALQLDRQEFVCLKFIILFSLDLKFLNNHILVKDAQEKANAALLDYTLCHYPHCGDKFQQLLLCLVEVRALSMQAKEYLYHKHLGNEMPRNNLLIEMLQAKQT
# [8] = compounds suppressing VP16-driven luciferase signal – cell-based, luminescence, high throughput, counter-screen for LRH-1 inverse agonist project (AID 651615; in the data active means inhibition above about 33%); conditions: Gal4-VP16 luciferase reporter cells, at 3.6 µM, stronger effect = higher value
# [9] = tested on: transactivating tegument protein VP16 (Human herpesvirus 1); experiment: compounds suppressing VP16-driven luciferase signal – cell-based, luminescence, single concentration, counter-screen for SRC2 inhibitor project (AID 652007; in the data active means inhibition above about 36%); conditions: cell-based VP16 transactivation luciferase reporter, at 8.9 µM, stronger effect = higher value
# [10] = biological target: Nuclear receptor coactivator 2 (Homo sapiens) (UniProt Q15596); experiment: inhibition of GAL4-SRC2 driven luciferase expression – cell-based, luminescence, HEK293, triplicate, confirmation (AID 652008;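 active means mean inhibition above 46.5%, the solvent-only control mean plus 3 SD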;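 further: 0% = DMSO-treated cells and 100% = Gossypol at 36 µM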); conditions: HEK293 GAL4-SRC2 luciferase reporter, at 8.9 µM, stronger effect = higher value
Structure (SMILES),inhibition [1],inhibition [2],inhibition [3],inhibition [4],inhibition [5],inhibition [6],inhibition [7],inhibition [8],inhibition [9],inhibition [10]
COc1ccc(S(=O)(=O)N2CCOCC2)cc1NC(=O)CCNC(=O)c1ccc([N+](=O)[O-])cc1,88.6% (active),60.8% (active),75.6% (active),33.3% (active),89.2% (active),99.3% (active),95.5% (active),72.9% (active),4.19%,49.4% (active)
COc1ccccc1-c1nnc(Sc2nc([N+](=O)[O-])nn2C)o1,58.5% (active),32.7% (active),18.7%,36.4% (active),59.9% (active),62% (active),38.3%,64.1% (active),46.1% (active),65.3% (active)
OCC1OC(n2ccc3c2ncn2ncnc32)C(O)C1O (stereo not given),64.6% (active),44.2% (active),55.1% (active),38.2% (active),52.8% (active),49.2% (active),38.8%,60.2% (active),12.2%,46.4%
O=C(COc1ccc(Cl)cc1Cl)Nc1ccccn1,56.2% (active),53.6% (active),32.1%,48.2% (active),46.9% (active),27.2%,60.6% (active),32.3% (active),67.4% (active),85.2% (active)
c1csc(CNc2ccc3c(c2)OCCO3)c1,23.3%,-33.9%,-25.5%,-34.9%,-19.7%,-77.1%,-20.9%,-49.8%,60.7% (active),47.1% (active)
Nc1ccc(Oc2ccccc2-c2ccccc2)cc1,42.6%,17.6%,14.7%,19%,30.3% (active),53.5% (active),49.6% (active),39.6% (active),80.5% (active),87.8% (active)
CC1CCc2c(sc(NC(=O)CSc3ncn[nH]3)c2C#N)C1 (stereo not given),56% (active),66.1% (active),31.9%,61.4% (active),32.5% (active),56.7% (active),39.5%,61.9% (active),87% (active),90.2% (active)
CC(=O)OC[C@]12CC[C@H]3[C@@](C)(CC[C@H]4C(C)(C)CCC[C@]34C)[C@@H]1CC(C1=CC(=O)OC1O)O2 (stereo not given in full),93.2% (active),90% (active),-93.3%,90.8% (active),92.7% (active),110% (active),97.1% (active),95% (active),96% (active),93.4% (active)
Cc1ccc(Nc2nc(N)nc(CCl)n2)c(C)c1,74% (active),32.8% (active),38.6%,28.1% (active),20%,58.7% (active),29.4%,56% (active),-27.8%,40.4%
O=C(CN1C(=O)c2ccccc2S1(=O)=O)c1ccc2c(c1)OCCO2,87.8% (active),89.7% (active),64% (active),84.8% (active),85.1% (active),86.3% (active),84.5% (active),84.4% (active),91.4% (active),95.2% (active)
Cc1ccc(C(=O)N/N=C/c2ccc([N+](=O)[O-])s2)cc1,54.5% (active),39.1% (active),33.7%,44.4% (active),70.3% (active),83.9% (active),75.6% (active),52.3% (active),82.5% (active),92.4% (active)
CC1CC(C)C(=O)C(C(CC2CC(=O)NC(=O)C2)OC(=O)CC(=O)c2ccccc2)C1 (stereo not given),93.1% (active),88.9% (active),81.3% (active),87.8% (active),91.6% (active),108% (active),96.9% (active),91.7% (active),37.2% (active),52.5% (active)
Cc1nc2c(-c3ccc(F)cc3)cnn2c(N)c1-c1ccccc1,55.5% (active),38.8% (active),29.6%,7.29%,6.33%,-102%,-17.6%,-0.77%,74.5% (active),79.6% (active)
Cc1ccc2oc(/N=C(\N)NC(=O)C(C)(C)C)nc2c1,82.8% (active),73.6% (active),65.2% (active),61.1% (active),80.4% (active),51.4% (active),75.4% (active),61.7% (active),77.6% (active),91.5% (active)
CC(=O)NC(c1ccc(C(C)C)cc1)c1ccc2cccnc2c1O (stereo not given),74.3% (active),58.4% (active),65.9% (active),60.9% (active),89.1% (active),105% (active),86.2% (active),75% (active),-23.1%,26.8%
Oc1ccc(CCNc2ncnc3ccc(Cl)cc23)cc1,64.9% (active),61.6% (active),60.8% (active),62% (active),43.6% (active),70.5% (active),68.7% (active),78.6% (active),26.7%,65.6% (active)
Cc1nc2c(-c3ccccc3)cnn2c(N)c1-c1ccccc1,43.4% (active),37.4% (active),13.1%,5.33%,-35.4%,-128%,-43.9%,-38.5%,19.9%,58.2% (active)
CC1CCCN(c2ncnc3c2cnn3-c2ccc(Cl)cc2)C1 (stereo not given),88.7% (active),84.3% (active),74.4% (active),71.4% (active),80.3% (active),60.3% (active),79.2% (active),66.5% (active),82% (active),93.9% (active)
O=C(Nc1nc2cc3c(cc2s1)OCCO3)C1=COCCO1,30.4%,26.9%,-78.2%,13.4%,24.4%,-3.27%,52.2% (active),4.13%,70.8% (active),81.6% (active)
O=C(NCCc1ccccc1)c1ccc2c(c1)OCCCO2,68.3% (active),67.7% (active),31.9%,53.5% (active),75.5% (active),62.5% (active),78.5% (active),66.5% (active),78.8% (active),87.7% (active)
Cc1nn(-c2ccccc2Cl)c(Cl)c1/C=N/Nc1nc2ccccc2s1,64.1% (active),73.5% (active),48.1% (active),57.4% (active),82.7% (active),21.8%,73.5% (active),58.5% (active),82.7% (active),91.7% (active)
Cc1ccc(C#N)c(SCc2nnc(-c3ccc(Cl)cc3)o2)n1,67.8% (active),54.9% (active),30.4%,28.1% (active),30.7% (active),-14.8%,21.1%,7.27%,59.4% (active),85.4% (active)
COC(=O)c1ccc2nc(Nc3nc4c(F)cc(F)cc4s3)sc2c1,23.9%,40.6% (active),-34.6%,36.7% (active),28.2% (active),-92.1%,25.5%,-29.2%,-2.64%,61.1% (active)
C(=NN1CCCCCC1)c1ccc2ccccc2n1,88.6% (active),82.8% (active),68.3% (active),72.1% (active),87.8% (active),67% (active),87% (active),70.8% (active),92.4% (active),94.9% (active)
CC[C@@]1(O)C(=O)OCc2c1cc1n(c2=O)Cc2cc3c(N)cccc3nc2-1,91.8% (active),77.3% (active),58.2% (active),74.7% (active),84.6% (active),104% (active),92% (active),77.2% (active),30.5%,51.9% (active)
COCCn1c(C)cc(C2=NNC(=Nc3ccccc3F)SC2)c1C,57.4% (active),52.3% (active),60.5% (active),28.1% (active),54.2% (active),-47%,63% (active),-31.7%,87.2% (active),91.5% (active)
Nc1ccc(-c2cc3ccccc3oc2=O)cc1,43.5% (active),20.6%,45%,18.9%,52.2% (active),73.5% (active),65.2% (active),34.1% (active),67.1% (active),94.6% (active)
COCC(=O)OC1CCn2c1nc1c2C(=O)C(C)=C(NC(C)=O)C1=O (stereo not given),91.9% (active),86.7% (active),75.1% (active),85.7% (active),80.1% (active),99.7% (active),86.6% (active),90.8% (active),57.3% (active),73.5% (active)
Cc1cc(C)c(C(=O)/C=C/c2cccc3ccccc23)c(=O)[nH]1,72.8% (active),56.7% (active),55.2% (active),63.5% (active),94% (active),110% (active),97.8% (active),94.3% (active),47.2% (active),65.3% (active)
COc1ccc(/C=C2\SC(=O)N(CCCC(=O)Nc3cc(Cl)ccc3C(=O)O)C2=O)cc1,86.5% (active),77% (active),75.5% (active),70.3% (active),83.7% (active),94% (active),82% (active),75.7% (active),93.9% (active),97.8% (active)
